About 79,000 compounds went through this panel and 15% of them were active in at least one assay; those are over-represented in the sample as a whole. Values without a mark were called inactive. Active and inactive are the calls of the source. Cut-off read from the data, not from the text of the source: active = growth inhibition above about 70%; inactive = the rest.
Assay: NCI Yeast Anticancer Drug Screen. Data for the sgs1 mgt1 strain (AID 161);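 note: 0% = growth of cultures given vehicle only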
Conditions: S. cerevisiae sgs1 mgt1 strain, at 50.0 µM, hits give high values
In short: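 Growth of a repair-deficient yeast mutant was monitored after compound treatment and expressed as inhibition relative to vehicle-treated cultures.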
C[N+](C)(C)C12CCCC1S(=O)(=O)C2 (stereo not given) showed a growth inhibition of 9.3%.
CCc1nc(N)nc(N)c1-c1ccc(Cl)c(NC(C)=O)c1 showed a growth inhibition of -7.6%.
Nc1nc(Cl)cc(NCC(O)CO)n1 (stereo not given) gave a growth inhibition of -1.45%.
With NCCC(=O)NCCSSCCNC(=O)CCN the growth inhibition was 6.25%.
In the case of COC(=O)OC(C#N)c1cccc([N+](=O)[O-])c1 (stereo not given), the growth inhibition is reported as 6.2%.
Work on O=C1S/C(=C2\C(=O)N(CN3CCCCC3)c3ccc(Br)cc32)C(=O)N1CN1CCCCC1 yielded a growth inhibition of 9.35%.
In the case of c1ccc2c(c1)ncc1cc3c(cc12)[nH]c1ccccc13, the growth inhibition is reported as 16.6%.
With CC1CN(c2ccc(Cl)cc2)CC(C)(C)OC(=O)O1 (stereo not given) the growth inhibition was -10.6%.
In the case of CC(C)(C)CC(C)(C)c1c(O)cc(O)cc1Cl, the growth inhibition is reported as 94.8% (active).
Work on CCOC(=O)Nn1c(C)nnc1CC#N yielded a growth inhibition of -8.1%.
Compound N=c1oc2ccc([N+](=O)[O-])cc2cc1C(=O)NCc1ccccc1 has a growth inhibition of -13.9%.
With CCNC(=O)NCCN1CCOCC1 the growth inhibition was -3.1%.
Compound O=C1CSC(/C(=C/c2ccccc2)c2nc3ccccc3[nH]2)=N1 has a growth inhibition of 0.15%.
In the case of COc1ccc(N(C)S(=O)(=O)c2ccccc2)cc1, the growth inhibition is reported as -3.65%.
COC(=O)CC1(CC(=O)O)SCCS1 gave a growth inhibition of 11.5%.
For CCOC(=O)C(=CC(CC)CC)C(=O)OCC, the growth inhibition was -10.2%.
Work on CC(=O)ON(C(=O)c1ccccc1)c1ccccc1 yielded a growth inhibition of 4.3%.
CCCCCCCCSC(SCCCCCCCC)=C1C(=O)N(c2ccccc2)N=C1C showed a growth inhibition of 2.2%.
For CCNC(=S)NCCc1c[nH]c2ccccc12, the growth inhibition was -7.75%.
Work on O=C(CSc1nnc(Cc2ccccc2)o1)Nc1cccc([N+](=O)[O-])c1 yielded a growth inhibition of 12.1%.
For C/C(=N\NC(N)=S)c1cc(C)c(C)cc1C, the growth inhibition was 50%.
In the case of CCSc1cccc(C(=O)O)c1, the growth inhibition is reported as -3.4%.
Compound NC(=S)N/C=C(/c1ccc(Cl)cc1Cl)S(=O)(=O)Cc1ccc(Cl)cc1Cl has a growth inhibition of 9.6%.
Compound C=C(C)C1Cc2c(cc(O)c3c(=O)c4c(oc23)C(O)Oc2cc(OC)c(OC)cc2-4)O1 (stereo not given) has a growth inhibition of 0.9%.
CCCCNc1ccc(Cl)cc1 showed a growth inhibition of -16.7%.
O=C1CSC(c2cccnc2)N1CCN1C(=O)CSC1c1cccnc1 (stereo not given) showed a growth inhibition of -11.5%.
Cc1[nH]c(=O)nc(CC(O)(c2ccccc2)c2ccccc2)c1-c1ccccc1 showed a growth inhibition of -22%.
Work on C[Si](C)(C)OC=C1CCCCC1 yielded a growth inhibition of -3.55%.
For N#CCC(=O)N/N=C/c1ccccc1, the growth inhibition was 0.55%.
In the case of Cc1c(C(=O)CC(=O)C(=O)Nc2c(C(C)C)cccc2C(C)C)[n+](=O)c2ccccc2n1[O-], the growth inhibition is reported as 22.2%.
With CC(C)(C(=O)Cc1ccccc1)c1ccccc1 the growth inhibition was -10.2%.
Compound Cc1nnc2n(c1=O)CCCN2C has a growth inhibition of 11.6%.
CC1(C)C2CCC1(C)C(NC(N)=O)C2 (stereo not given) showed a growth inhibition of -8.95%.
Compound CCOC1CCC(C(=O)CC)C(C#N)(C#N)C1(C#N)C#N (stereo not given) has a growth inhibition of 4.75%.
With NS(=O)(=O)c1ccc(NC(=S)/N=C/c2c(O)c3ccccc3oc2=O)cc1 the growth inhibition was 16.3%.
With CC(c1ccccc1)C(C)c1ccccc1 (stereo not given) the growth inhibition was -16.6%.
Work on Cc1cccc(Cl)c1NC(=O)c1cccc([N+](=O)[O-])c1 yielded a growth inhibition of 22.9%.
Compound CCCCCCCN1C=CCC(S(=O)(=O)N2CCOCC2)=C1 has a growth inhibition of -11.4%.
Work on CCc1cnc(N)nc1N yielded a growth inhibition of 5.85%.
O=[N+]([O-])C(/C=N/Nc1ccccc1)/C=N/Nc1ccccc1 showed a growth inhibition of -20.8%.

Assay: NCI Yeast Anticancer Drug Screen. Data for the cln2 rad14 strain (AID 165);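 note: 0% = growth equal to vehicle treated cultures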
Conditions: S. cerevisiae cln2 rad14 strain, at 50.0 µM, hits give high values
In short: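 Relative to vehicle controls, growth inhibition of compound-treated cln2 rad14 yeast was recorded.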
With C[N+](C)(C)C12CCCC1S(=O)(=O)C2 (stereo not given) the growth inhibition was -7.5%.
CCc1nc(N)nc(N)c1-c1ccc(Cl)c(NC(C)=O)c1 gave a growth inhibition of 10.1%.
In the case of Nc1nc(Cl)cc(NCC(O)CO)n1 (stereo not given), the growth inhibition is reported as 6.65%.
In the case of NCCC(=O)NCCSSCCNC(=O)CCN, the growth inhibition is reported as -16.8%.
In the case of COC(=O)OC(C#N)c1cccc([N+](=O)[O-])c1 (stereo not given), the growth inhibition is reported as -13.7%.
In the case of O=C1S/C(=C2\C(=O)N(CN3CCCCC3)c3ccc(Br)cc32)C(=O)N1CN1CCCCC1, the growth inhibition is reported as -2.05%.
c1ccc2c(c1)ncc1cc3c(cc12)[nH]c1ccccc13 showed a growth inhibition of -11.1%.
CC1CN(c2ccc(Cl)cc2)CC(C)(C)OC(=O)O1 (stereo not given) showed a growth inhibition of 0.2%.
In the case of CC(C)(C)CC(C)(C)c1c(O)cc(O)cc1Cl, the growth inhibition is reported as 99% (active).
With CCOC(=O)Nn1c(C)nnc1CC#N the growth inhibition was -16.8%.
With N=c1oc2ccc([N+](=O)[O-])cc2cc1C(=O)NCc1ccccc1 the growth inhibition was 3.95%.
CCNC(=O)NCCN1CCOCC1 gave a growth inhibition of -75%.
With O=C1CSC(/C(=C/c2ccccc2)c2nc3ccccc3[nH]2)=N1 the growth inhibition was 16.2%.
With COc1ccc(N(C)S(=O)(=O)c2ccccc2)cc1 the growth inhibition was 10.8%.
Compound COC(=O)CC1(CC(=O)O)SCCS1 has a growth inhibition of 2.9%.
In the case of CCOC(=O)C(=CC(CC)CC)C(=O)OCC, the growth inhibition is reported as -4.1%.
CC(=O)ON(C(=O)c1ccccc1)c1ccccc1 gave a growth inhibition of -5.15%.
With CCCCCCCCSC(SCCCCCCCC)=C1C(=O)N(c2ccccc2)N=C1C the growth inhibition was 19.6%.
Compound CCNC(=S)NCCc1c[nH]c2ccccc12 has a growth inhibition of -0.4%.
With O=C(CSc1nnc(Cc2ccccc2)o1)Nc1cccc([N+](=O)[O-])c1 the growth inhibition was -10.3%.
Compound C/C(=N\NC(N)=S)c1cc(C)c(C)cc1C has a growth inhibition of 17.2%.
CCSc1cccc(C(=O)O)c1 showed a growth inhibition of -27.8%.
For NC(=S)N/C=C(/c1ccc(Cl)cc1Cl)S(=O)(=O)Cc1ccc(Cl)cc1Cl, the growth inhibition was 6.95%.
For C=C(C)C1Cc2c(cc(O)c3c(=O)c4c(oc23)C(O)Oc2cc(OC)c(OC)cc2-4)O1 (stereo not given), the growth inhibition was -3.85%.
In the case of CCCCNc1ccc(Cl)cc1, the growth inhibition is reported as -27.9%.
O=C1CSC(c2cccnc2)N1CCN1C(=O)CSC1c1cccnc1 (stereo not given) gave a growth inhibition of -2.4%.
In the case of Cc1[nH]c(=O)nc(CC(O)(c2ccccc2)c2ccccc2)c1-c1ccccc1, the growth inhibition is reported as 14.2%.
Compound C[Si](C)(C)OC=C1CCCCC1 has a growth inhibition of -29.2%.
N#CCC(=O)N/N=C/c1ccccc1 showed a growth inhibition of 9.95%.
For Cc1c(C(=O)CC(=O)C(=O)Nc2c(C(C)C)cccc2C(C)C)[n+](=O)c2ccccc2n1[O-], the growth inhibition was 40.5%.
CC(C)(C(=O)Cc1ccccc1)c1ccccc1 gave a growth inhibition of 31.1%.
For Cc1nnc2n(c1=O)CCCN2C, the growth inhibition was -11.8%.
CC1(C)C2CCC1(C)C(NC(N)=O)C2 (stereo not given) showed a growth inhibition of -6.6%.
In the case of CCOC1CCC(C(=O)CC)C(C#N)(C#N)C1(C#N)C#N (stereo not given), the growth inhibition is reported as 12.8%.
Work on NS(=O)(=O)c1ccc(NC(=S)/N=C/c2c(O)c3ccccc3oc2=O)cc1 yielded a growth inhibition of -18.9%.
In the case of CC(c1ccccc1)C(C)c1ccccc1 (stereo not given), the growth inhibition is reported as -72.5%.
For Cc1cccc(Cl)c1NC(=O)c1cccc([N+](=O)[O-])c1, the growth inhibition was -7.95%.
Compound CCCCCCCN1C=CCC(S(=O)(=O)N2CCOCC2)=C1 has a growth inhibition of 3.85%.
With CCc1cnc(N)nc1N the growth inhibition was 1.95%.
For O=[N+]([O-])C(/C=N/Nc1ccccc1)/C=N/Nc1ccccc1, the growth inhibition was -6.55%.

— PubChem BioAssay (NCI)
